Laboratory results published in PubChem BioAssay (NCI).
Several values for one entry are separate records, joined by “and”; a condition that tells them apart may be missing. Identical values can stand only once. The panel holds about 83,000 compounds, 20% with a hit somewhere; the sample as a whole holds those more often.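 For each line, cells grew in 96-well plates with the test compound present at a single concentration for 48 hours.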 Activity calls are given as the source filed them.

Each compound was assayed on U251 CNS (assay: NCI-60 one-dose screen, 48 h (100 = growth as untreated, 0 = no growth, -100 = all killed)). Settings: 1 µM.
Method: Growth inhibition of the U251 human tumor cell line is measured as a screen for anti-cancer activity. Cells are grown in 96 well plates and exposed to the test compound for 48 hours. Compounds are tested at a single concentration, which is 10^-5 M for most compounds. The reported endpoint is percent growth (GI% or GIPRCNT), where numbers from 0 - 100% represent growth inhibition, and numbers from -100% - 0 represent cell death. For example, a value of 40 represents 60% growth inhibition. A value of 0 means no net growth occurred over the course of the experiment. A value of -40 indicates 40% of cells at the beginning of the experiment died by the end of the experiment. A value of -100 means all cells are dead at the end of the experiment.
NCI-60 Human Tumor Cell Lines Screen was performed using the standard one-dose NCI protocol, which is described in more detail at https://dtp.cancer.gov/discovery_development/nci-60/default.htm.
Compounds with GIPRCNT values below 10 were considered active. Activity score was based on GIPRCNT using the following formula: […]
Score is 0 for GIPRCNT values of 100 or above, 50 for GIPRCNT values of 0, and 100 for GIPRCNT values of -100.
With `CNC(=O)c1cc(Oc2ccc(CC(=O)Nc3cc(C(C)(C)C)nn3C)cc2)ccn1` the growth was 86% (inactive).

Same assay, conditions: 10 µM
In the case of `CCc1ccccc1-n1c(N)c(C#N)c(-c2ccc(OC)c(OC)c2)c(C#N)c1=O`, the growth is reported as 101% (inactive). With `CNC(=O)c1cc(Oc2ccc(CC(=O)Nc3cc(C(C)(C)C)nn3C)cc2)ccn1` the growth was 84.5% (inactive). `CC#C[C@]1(O)CC[C@H]2[C@@H]3CCC4=CC(=O)CCC4=C3[C@@H](c3ccc4c(c3)OCO4)C[C@@]21C` was tested, and the growth was 76.1% (inactive).

Same assay, conditions: 10 µM unless noted
With `CCN1CCN(CCNc2nccc(-c3c(-c4cccc(O)c4)nc4sccn34)n2)S1(=O)=O` the growth was 90.4% (inactive) and 93.2% (inactive). In the case of `Cc1ncsc1CCO`, the growth is reported as 99.6% (inactive) and 99.8% (inactive). With `CCN(CC)CCCC(C)Nc1cnc(C(=O)Nc2cc(F)cc3cccnc23)cn1` (stereo not given) the growth was 50.3% (inactive) and -76.1% (active). In the case of `Cc1n[nH]c(=O)n(/N=C\c2c[nH]c3ccccc23)c1=O`, the growth is reported as 98.8% (inactive). In the case of `CNC(=O)c1cccnc1`, the growth is reported as 92.3% (inactive). `Cc1cc(-c2ccc(NS(=O)(=O)c3ccccc3)c(C)c2)ccc1NS(=O)(=O)c1ccccc1` was tested, and the growth was 94% (inactive) and 95.2% (inactive). For `O=C(Nc1ccc([N+](=O)[O-])cc1Cl)c1cc(Cl)ccc1O`, the growth was 1.12% (active) and 16.7% (inactive). `Cc1ccc2nc3c(nc2c1)-c1cccc2cccc-3c12` was tested, and the growth was 78.8% (inactive). For `O=[N+]([O-])c1ccc(Oc2ccccc2)cc1`, the growth was 102% (inactive) and 105% (inactive). With `O=C(O)CCCCc1ccc([N+](=O)[O-])cc1` the growth was 97.4% (inactive) and 108% (inactive). With `CC1=CCC2CC1C2(C)C` (stereo not given) the growth was 97.4% (inactive) and 92% (inactive). With `O=C(O)CN(CCN(CC(=O)O)CC(=O)O)CCN(CC(=O)O)CC(=O)O` the growth was 4.18% (active) and 106% (inactive) and 94.1% (inactive). `CC(=O)C(/C=N/C(N)=O)=C(/C)O` was tested, and the growth was 99.6% (inactive). With `O=C1CCN(Cc2ccccc2)C(=S)N1` the growth was 102% (inactive) and 98.7% (inactive). For `CC1=C(/C=C/C(C)=C/C=C/C(C)=C/C=N/NC(=S)NC(=S)N/N=C/C=C(C)/C=C/C=C(C)/C=C/C2=C(C)CCCC2(C)C)C(C)(C)CCC1`, the growth was -61.8% (active) and -94.4% (active). In the case of `O=[N+]([O-])c1ccc(/C=N\NC(=S)Nc2ccc(F)cc2)cc1`, the growth is reported as 82.8% (inactive) and 83.4% (inactive). In the case of `COc1c(/C(C)=N/N=c2sc(C(C)=O)nn2-c2ccc(Cl)cc2)c(Oc2ccccc2)c(OC)c2occc12`, the growth is reported as 99.5% (inactive) and 97.2% (inactive). For `CCOc1ccc2c(S(=O)(=O)O)cccc2c1[N+](=O)[O-]`, the growth was 101% (inactive) and 99.9% (inactive). With `CCN(CC)C(=O)c1cccnc1` the growth was 96.2% (inactive). In the case of `CC(O)(CC(=O)CC(=O)c1ccccc1)c1ccccc1` (stereo not given), the growth is reported as 89.2% (inactive) and 84.3% (inactive). In the case of `CC(/C=N/N1C(=O)c2ccccc2C1=O)c1ccccc1` (stereo not given), the growth is reported as 99.5% (inactive). In the case of `CC(C)(O)Cn1cc(-c2ccc3nc(OC4CC4)ccc3c2)c2c(N)ncnc21`, the growth is reported as 82.1% (inactive) and 50.5% (inactive). With `Cc1cc(O)c(C(C)C)cc1S(=O)(=O)O` (tested in a mixture with another compound) the growth was 90.3% (inactive) and 9.28% (active) and 102% (inactive). `Cc1ccc(S(=O)(=O)NCN2C(=O)c3ccccc3C2=O)cc1` was tested, and the growth was 103% (inactive). For `O=C(Cc1cccc2ccccc12)N/N=C/c1ccc2c(c1)CCC2`, the growth was 69.9% (inactive). With `Cc1cccc(/C=C\C(=O)c2ccccc2)c1` the growth was 64.8% (inactive) and 91.7% (inactive). With `Cc1cc(C)c(N)c(Br)c1` the growth was 105% (inactive) and 104% (inactive). In the case of `N#C/C(=C/c1c(O)ccc2ccccc12)C(N)=O`, the growth is reported as 103% (inactive). With `O=C(/C=C/c1ccccn1)c1ccccc1O` the growth was 38.3% (inactive) and 68.4% (inactive). For `O=C1NC(=O)C2(CCc3ccccc32)N1` (stereo not given), the growth was 109% (inactive) and 99% (inactive). `CCN(CC)CCCC(C)Nc1ccnc2cc(Oc3ccccc3)ccc12` (stereo not given) was tested, and the growth was 56.5% (inactive) and 60.4% (inactive). With `O=C(N/N=C/c1cccc2ccccc12)C1CC1` the growth was 99.7% (inactive) and 100% (inactive). With `CN(C)c1ccc(C(Cc2ccc3ccccc3n2)Cc2ccc3ccccc3n2)cc1` the growth was 43.5% (inactive) and 81.2% (inactive).

Same assay, conditions: 30 µM
`CNC(=O)c1cc(Oc2ccc(CC(=O)Nc3cc(C(C)(C)C)nn3C)cc2)ccn1` was tested, and the growth was 90.3% (inactive).

Same assay, conditions: 100 µM
`CCc1ccccc1-n1c(N)c(C#N)c(-c2ccc(OC)c(OC)c2)c(C#N)c1=O` was tested, and the growth was 8.35% (active). For `CC#C[C@]1(O)CC[C@H]2[C@@H]3CCC4=CC(=O)CCC4=C3[C@@H](c3ccc4c(c3)OCO4)C[C@@]21C`, the growth was -49.5% (active).
